# Measurements: PubChem BioAssay (NCATS)
# Inconclusive results are not listed. The source made the active and inactive calls. Calls follow the shape of the dose curve; as a rule, active = well fitted cell-killing curve with a large enough effect; inconclusive = small, poorly fitted or top-dose-only effect; inactive = flat fitted curve, though single readings scatter.
# Experiment: Cell Viability - LYMP2-026 (AID 989); also: nearly all actives have a fitted effect of over 50% in size
# Settings: LYMP2-026 lymphoblastoid cell viability, qHTS; series mostly up to 92.2 µM; activity change, negative = cytotoxic: at the top concentration
# From the text: NIH Chemical Genomics Center [NCGC]
# NIH Molecular Libraries Screening Centers Network [MLSCN]
# National Institutes of Environmental Health Sciences [NIEHS]
# National Toxicology Program [NTP]
# We have developed a 1536-well cell-based assay for quantitative high throughput screening (qHTS) against a number of cell lines to determine in vitro cytotoxicity of small molecules. This particular assay uses a human lymphoblastoid cell line (LYMP2-026) purchased from Coriell Institute for Medical Research.
# NCGC Assay Protocol Summary:
# The CellTiter-Glo luminescent cell viability assay (Promega) is a homogeneous method to measure the number of viable cells in culture. The end point readout of this assay is based on quantitation of intracellular ATP, an indicator of metabolic activity, using the luciferase reaction. Luciferase catalyzes the oxidation of beetle Luciferin to oxyluciferin and light in the presence of ATP. The luminescent signal is proportional to amount of ATP present.
# Using the CellTiter-Glo luminescent cell viability assay, the amount of cellular ATP was measured in the lymphoblastoid cell line with complete culture medium following compound treatment for 24 hours. The assay was performed in opaque white Kalypsys 1536-well plates. In the screen, tetraoctylammonium bromide was used as positive control. Library compounds were measured for their ability to cause acute toxicity in the cell line, as reflected by a decrease in intracellular ATP levels, in a concentration-dependent manner. […] AC50 values were determined from concentration-response data modeled with the standard Hill equation.
# qHTS protocol for CellTiter Glo lymphoblastoid cellular assay
# [Step] [Parameter] [Value] [Description]
# 1. Reagent; 5 uL; 2500 lymphoblastoid cells/well
# 2. Time; 5 hr; 37 C incubation
# 4. Controls; 23 nL; Tetraoctylammonium bromide 6.4pM to 92 uM
# 5. Time; 24 hr; 37 C incubation
# 6. Reagent; 5 uL; CellTiter Glo reagent
# 7. Time; 30 min; Room Temperature
# 8. Detection; Luminescence; Viewlux plate reader
# Keywords: cell viability, cytotoxicity, lymphoblastoid cell line, luminescence, NTPHTS, NTPHTS_NCGC, NIEHS, DSSTox, MLSMR, MLSCN, NIH Roadmap, qHTS, NCGC
# % is scaled to controls: 0 for no effect and ±100 for the full control effect.
row,SMILES,"activity change, negative = cytotoxic"
1,COc1ccc(N=[N+]([O-])c2ccc(OC)cc2)cc1,-28.2% (inactive)
2,CCCCCCCN,-3.1% (inactive)
3,CCOCCOCC,3.45% (inactive)
4,C=C(C)C1CC=C(C)C(OC(C)=O)C1 (stereo not given),-4.02% (inactive)
5,CC(C)C(C)C,-0.0868% (inactive)
6,CC(C)Nc1ccccc1,-7.52% (inactive)
7,COc1cccc2sc(N)nc12,-10.6% (inactive)
8,CCN(C(=O)N(CC)c1ccccc1)c1ccccc1,-0.986% (inactive)
9,CC1CCCO1 (stereo not given),-1.81% (inactive)
10,S=C([S-])NCCNC(=S)[S-].[Zn+2],-0.528% (inactive)
11,C=CCCCC,-5.39% (inactive)
12,C[C@@H]1CC2(OC[C@]3(C)O[C@H]23)O[C@H]2C[C@@]3(C)[C@@H]4CC[C@H]5C(C)(C)C(O[C@@H]6OC[C@@H](O)[C@H](O)[C@H]6O)CC[C@@]56C[C@@]46CC[C@]3(C)[C@@H]12 (stereo not given in full),-7.23% (inactive)
13,Nc1cc([N+](=O)[O-])ccc1C(=O)O,4.14% (inactive)
14,Cc1ccc(C(=O)O)cc1,-4.58% (inactive)
15,Nc1ccc(Cl)cc1[N+](=O)[O-],-5.17% (inactive)
16,NC(=S)NNC(N)=S,-13.7% (inactive)
17,CCCCC(CC)CNCC(CC)CCCC (stereo not given),10.5% (inactive)
18,Cc1ccc2ncccc2c1,0.0801% (inactive)
19,Nc1cc(Cl)c(N)c(Cl)c1,2.14% (inactive)
20,CC(C)(c1cc(Br)c(OCC(Br)CBr)c(Br)c1)c1cc(Br)c(OCC(Br)CBr)c(Br)c1 (stereo not given),-2.22% (inactive)

row,SMILES,"activity change, negative = cytotoxic"
1,O=Nc1ccc(NO)cc1,-14.4% (inactive)
2,O=C(O)CNC(=O)c1ccc(CO)o1,3.85% (inactive)
3,CCCCCCCCC/C=C/CC1CC(=O)OC1=O (stereo not given),-3.97% (inactive)
4,Cc1cccc2ccccc12,5.62% (inactive)
5,CN(C)CCCCl,-3.19% (inactive)
6,CCCCN(CCO)CCCC,0.622% (inactive)
7,O=C(O)c1cccc(Cl)c1Cl,-1.23% (inactive)
8,CC(=O)Nc1ccc(C)cc1,4.74% (inactive)
9,O=P(O)(OCc1ccccc1)OCc1ccccc1,7.37% (inactive)
10,CNc1ccc([N+](=O)[O-])cc1,1.57% (inactive)
11,Cc1cccc(Br)c1,-13.9% (inactive)
12,c1ccsc1,8.57% (inactive)
13,N#CCc1ccccc1[N+](=O)[O-],-1.99% (inactive)
14,Nc1cccc(N)c1,2.48% (inactive)
15,Clc1ccc(Cl)c(Cl)c1Cl,0.146% (inactive)
16,O=C(O)c1cc(Cl)cc(Cl)c1,4.71% (inactive)
17,CCNS(=O)(=O)c1ccc(C)cc1,-4.02% (inactive)
18,Oc1c(Cl)ccc(Cl)c1Cl,-5.01% (inactive)
19,O=[N+]([O-])c1cc(C(F)(F)F)ccc1Cl,-6.26% (inactive)
20,Cc1ccc(C)c(N)c1,0.258% (inactive)
